# Yp Topo-I inh – blocks Yersinia pestis topoisomerase I activity; Y. pestis Topo-I cleavage product accumulation, plate reader; activity, % at 10 µM; 360,000 tested, 0.064% active; AID 504884; in the data active means activity above about 50%, passing the limit was not always enough
# FadD28 FP inh – inhibitors of Mycobacterium tuberculosis FadD28 bisubstrate binding; inhibition, % at 12.5 µM; 360,000 tested, 0.22% active; FadD28 bisubstrate probe binding, fluorescence polarization; AID 588549; in the data active means inhibition above about 8.5%, passing the limit was not always enough
# BioA inh – BioA (M. tuberculosis) enzyme inhibition; 360,000 tested, 0.096% active; inhibition, % at 9.99 µM; AID 602481; purified M. tuberculosis BioA enzyme, plate reader; in the data active means inhibition above about 40%
# MazEF act – activators of E. coli MazEF toxin-antitoxin RNase; P0AE70; FAM/BHQ RNA-DNA oligo cleavage fluorescence, 5 h; activation, % at 20 µM; 350,000 tested, 0.32% active; AID 504720; in the data active means activation above about 50%
# TcdB inh – inhibitors of Clostridioides difficile toxin B glycohydrolase; P18177; TcdB glycohydrolase enzymatic assay, plate reader; inhibition, % at 9.99 µM; 350,000 tested, 0.24% active; in the data active means inhibition above about 10%
# DUSP3 inh – blocks human VHR1 dual specificity phosphatase; P51452; recombinant VHR phosphatase, pNPP absorbance; inhibition, % at 13.3 µM; 290,000 tested, 0.52% active; AID 1654; in the data active means inhibition above about 50%
# Starred values were filed as active, the others as inactive; · = no result shown; + = active, no number; ! = repeats disagree. Sampled rows, rich in hits. Any-hit rate of the full collection: about 1%.
SMILES,Yp Topo-I inh,FadD28 FP inh,BioA inh,MazEF act,TcdB inh,DUSP3 inh
C=CCCC(=O)N1CCCC(C(=O)c2cccc(OC)c2)C1 (stereo not given),3,0,-2,2,0,57*
O=C(c1cc2c(s1)CCCC2)N1CCN(S(=O)(=O)c2ccccc2C(F)(F)F)CC1,58*,-10,·,-6,·,-4
CC(C)(C)NC(=O)CSCc1ccc(Br)cc1,-1,-1,-2,-6,2,53*
CCOc1cc(CNCc2cc(OC)cc(OC)c2)ccc1OC,3,-1,0,10,-1,51*
COc1ccccc1C1=NNC(=NCc2ccccc2)SC1,11,-1,·,-6,10*,22
COc1ccccc1NC(=O)c1ccc(C)c(S(=O)(=O)N2CCCCC2)c1,38,0,1,-13,0,53*
O=C(CN1CCC(n2nnc3cc(F)ccc32)CC1)NCCc1ccccc1,7,-2,1,6,·,53*
Cn1cccc1/C=C1\SC(=O)N(c2ccc(O)cc2)C1=O,-4,-1,-2,262*,·,3
O=C(Nc1ccc(-c2nnco2)cc1)c1ccccc1,2,-2,1,8,·,-4
COc1ccc(NC(=O)Nc2ccc3c(c2)C(=O)N([C@@H](C)CO)C[C@H](C)[C@@H](CN(C)Cc2ccc(C(F)(F)F)cc2)OCCCC[C@@H](C)O3)cc1,·,·,-2,·,1,·
COc1ccc2c3c([nH]c2c1)[C@@H](CO)N(C(=O)c1cnccn1)CC31CCN(S(C)(=O)=O)CC1,·,·,·,·,-1,·
COc1cccc(C2=NOC(C(=O)Nc3cc(C)nn3-c3ccccc3)C2)c1OC (stereo not given),0,-1,0,4,0,34
COC(=O)Cn1c2ccc(OC)cc2c2nc3ccccc3nc21,-5,-3,-1,236*,·,7
O=C(C[C@@H]1CC[C@H]2[C@@H](COC[C@@H](O)CN2Cc2ccc(Oc3ccccc3)cc2)O1)Nc1nccs1,·,·,-1,·,27*,·
CO[C@@H](CN(C)S(=O)(=O)c1ccc(Cl)cc1)[C@@H](C)CN([C@H](C)CO)S(=O)(=O)c1cccc(Cl)c1,·,·,-1,·,0,·
CC(C)CC#Cc1ccc([C@@H]2[C@H](CO)N3C(=O)CN(C(=O)NC4CCCC4)C[C@@H]23)cc1,·,·,·,·,0,·
COC(=O)[C@@H]1[C@@H](CO)[C@@H]2Cn3c(ccc(-c4ccccc4F)c3=O)[C@@H]2N1Cc1ccccc1,·,·,9,·,-2,·
O=C(C[C@@H]1CC[C@@H]2[C@H](COC[C@@H](O)CN2C(=O)Nc2ccc(Cl)c(Cl)c2)O1)NCc1ccncc1,·,·,-1,·,11*,·
CN(C)c1nc(N(C)C)nc(N(C#N)CN2C(=O)c3ccccc3C2=O)n1,·,·,·,·,·,52*
C#CCn1c(=NC(=O)c2sc3ccccc3c2Cl)sc2cc(S(N)(=O)=O)ccc21,2,0,-6,63*,·,-3
COC(=O)c1cc2c(-c3ccccc3)c(C)c3ccccn3c-2c1C(=O)OC,41,1,0,50*,·,6
C/C=C/c1cnc2c(c1)C(=O)N([C@@H](C)CO)C[C@@H](C)[C@@H](CN(C)Cc1ccccc1)O2,·,·,-2,·,0,·
COC(=O)c1ccc(OC)c(-c2c(OC)cc(OC)cc2OC)c1,-6,2,·,2,3,40
Cc1ccc(C(=O)Oc2cc(N)n(S(=O)(=O)c3ccc(F)cc3)n2)cc1,1,0,1,68*,0,0
O=C(C1CCCC1)N1CCCCN2[C@H](C1)[C@H](c1ccc(C#CC3CC3)cc1)[C@@H]2CO,·,·,3,·,0,·
SMILES,Yp Topo-I inh,FadD28 FP inh,BioA inh,MazEF act,TcdB inh,DUSP3 inh
COc1ccc(NS(=O)(=O)c2ccc(-c3cnc(C4CC4)o3)cc2)cc1OC,3,-2,0,0,0,52*
CC(C)CC#Cc1ccc2c(c1)O[C@@H](CN(C)C(=O)Nc1ccccc1)[C@H](C)CN([C@@H](C)CO)S2(=O)=O,·,·,2,·,-1,·
C[C@@H]1CCCCO[C@@H](CN(C)C(=O)CCCN(C)C)[C@H](C)CN([C@@H](C)CO)C(=O)c2cc(NC(=O)Nc3ccc(F)cc3)ccc2O1,·,·,0,·,-2,·
Cc1ccc(S(=O)(=O)NCCCNS(C)(=O)=O)cc1,2,0,-2,-7,3,3
CCCCCC[N+](C)(C)CCSSCC[N+](C)(C)CCCCCC,8,0,-2,5,0,-23
CN1CCN(C(=O)C2=C[C@H](C(C)(C)C)C[C@H](OCc3ccc(CO)cc3)O2)CC1,·,·,-1,·,0,·
C=CCNc1n[nH]c(=S)s1,-3,1,-1,4,15*,·
CC1CC(=O)N(c2ccc(NCc3ccc(Cl)cc3)c([N+](=O)[O-])c2)C1=O (stereo not given),19,-2,1,214*,2,4
Cc1cc(N2CCC(C(=O)NC3CC3)CC2)nc(-c2ccccc2)n1,-6,-3,-2,3,·,13
CC12N=C3SCc4ccccc4CN3[C@H](c3ccccc3O1)[C@H]2CO[Si](C)(C)C(C)(C)C,·,·,1,·,0,·
CC1C(=O)C(C)C(c2ccc([N+](=O)[O-])cc2)NC1c1ccc([N+](=O)[O-])cc1 (stereo not given),-1,-1,·,4,18*,30
Cc1snc2sc(C(=O)c3ccc(Br)cc3)c(N)c12,-7,-3,·,16,·,12
C/C=C/c1ccc([C@H]2[C@@H](CO)N(C(=O)c3cnccn3)C23CN(C(=O)C2CC2)C3)cc1,·,·,·,·,1,·
COc1cc2c(C#N)c(N3CCc4ccccc4C3)nc(N)c2c(N)n1,-3,-1,1,62*,·,21
COc1cccc(N2C(=O)NC(=O)/C(=C/c3ccc4c5c(cccc35)CC4)C2=O)c1,·,·,·,·,4,51*
O=C(c1ccccc1F)N1CCN(c2ccccc2F)CC1,14,0,0,9,·,53*
O=C(NCC[C@H]1CC[C@H](NC(=O)c2cccnc2)[C@@H](CO)O1)Nc1ccc(C(F)(F)F)cc1,·,·,-4,·,0,·
Cc1ccc(NC(=O)C2CCN(S(=O)(=O)c3cccs3)CC2)cc1,11,0,·,7,1,8
CCc1nnc(NC(=O)CSc2nc(-c3ccc(F)cc3)cc(-c3ccccc3)c2C#N)s1,4,0,·,63*,1,32
O=C(Nc1ccccc1F)N1C[C@@H]2N[C@H](C1)C2c1ccc(/C=C/c2ccccc2)cc1 (stereo not given in full),·,·,·,·,0,·
COC(=O)c1ccc(OC(=O)c2ccc(OC)c(OC)c2)c(OC)c1,2,-1,-1,3,·,30
CCOC(=O)C1=C(C)N(CC(C)C)C(=O)/C1=C\c1cccs1,10,1,-2,59*,0,5
O=C(Nc1cccc([N+](=O)[O-])c1)Nc1ccc2c(c1)CCC2,-14,6,-1,84*,0,18
O=C(CNC(=O)N1CC(=O)Nc2ccccc21)Nc1ccccc1F,0,-1,-4,-15,1,9
CCN(CC)c1nc2ccccc2nc1C(C#N)C(=O)NCCc1ccccc1 (stereo not given),-12,-4,-2,+,·,6
